According to PubChem BioAssay (NCATS):
“And” between values parts separate entries of the source, which are not always exact repeats. Identical values can stand only once. Records with an inconclusive call do not appear. Unmarked numbers belong to inactive results. The source made the active and inactive calls. Calls come from the whole dose curve; as a rule, active = well fitted curve in the direction sought with a large enough effect; inconclusive = small, poorly fitted or top-dose-only effect, or another doubt; inactive = no such curve, though single readings can be large; an effect the other way counts as inactive or inconclusive.

Experiments:
[1] = molecular target: Cellular tumor antigen p53 (Homo sapiens) (UniProt P04637); experiment: Primary qHTS for small molecule compounds that upregulate eGFP-tagged delta133p53alpha (in N-terminal) cells. (AID 2060322); conditions: NCI-H358 eGFP-delta133p53alpha fluorescence, 24 h; activation: stronger effect = higher value; note: nearly all actives have a fitted effect of over 75% in size; note: potency is the fitted concentration of half-maximal effect;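 for activation: cells pre-induced with doxycycline then dosed without doxycycline; 0% = DMSO vehicle and 100% = reference activator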
Cellular tumor antigen p53 (Homo sapiens), sequence (P04637 whole entry, looked up): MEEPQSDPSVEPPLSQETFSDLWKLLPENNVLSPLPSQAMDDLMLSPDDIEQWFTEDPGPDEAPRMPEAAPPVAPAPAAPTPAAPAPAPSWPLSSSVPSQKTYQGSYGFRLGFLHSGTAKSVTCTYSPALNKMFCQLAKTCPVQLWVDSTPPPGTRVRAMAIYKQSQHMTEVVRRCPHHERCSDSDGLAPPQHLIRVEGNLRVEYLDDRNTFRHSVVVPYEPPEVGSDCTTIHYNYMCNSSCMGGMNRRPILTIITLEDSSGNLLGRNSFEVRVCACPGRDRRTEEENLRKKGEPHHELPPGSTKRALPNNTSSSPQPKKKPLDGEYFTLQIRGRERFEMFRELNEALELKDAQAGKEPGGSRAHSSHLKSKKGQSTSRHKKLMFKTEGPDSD
In short: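 NCI-H358 cells pre-induced 24 h with 10 ng/ml doxycycline for eGFP-delta133p53alpha, plated dox-free and exposed 24 h at 37C to titrated compounds. Fixed, Hoechst-stained; gated GFP peak intensity by laser scanning cytometry, normalized to DMSO (0%) and 57.5 uM 5-azacytidine (100%).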

[2] = molecular target: Aldehyde dehydrogenase, mitochondrial (Homo sapiens) (UniProt P05091); experiment: qHTS for Inhibitors of the Aldehyde Dehydrogenase Family (ALDH2) Primary screen (AID 2061308); conditions: ALDH2 enzyme inhibition qHTS, 1536-well; series mostly up to 56 µM;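 note: plate controls were vehicle for no effect and reference inhibitor for full effect; nearly all actives have a fitted effect of over 55% in size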
[3] = molecular target: Retinaldehyde dehydrogenase 3 (Homo sapiens) (UniProt P47895); experiment: qHTS for Inhibitors of the Aldehyde Dehydrogenase Family (ALDH1A3) Primary screen (AID 2061315); conditions: ALDH inhibition qHTS; series mostly up to 56 µM;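 note: plate controls were DMSO vehicle for no effect and reference inhibitor for full effect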
[4] = BET inhibitor-based combinations targeting novel dependencies in MECOM-rearranged (r) AML: SET-2 cell line (AID 2202231); conditions: SET-2 AML cells viability, CellTiter-Glo luminescence, 48 h; viability: stronger effect = lower value, concentration not given here; note: nearly all actives have a fitted effect of over 35% in size; note: potency is the fitted concentration of half-maximal effect;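 for viability: plate controls were DMSO treated cells for no effect and wells without cells for full effect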
In short: (§1)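 AML cell lines seeded at 500 cells/well, treated with 11-point dose curves for 48 h. Viability by CellTiter-Glo luminescence, normalised to DMSO and empty wells; activity expressed as AUC and per-cell-line Z-transformed AUC.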

[5] = BET inhibitor-based combinations targeting novel dependencies in MECOM-rearranged (r) AML: OCI-AML3 cell line (AID 2202232); conditions: CellTiter-Glo luminescence, 48 h; Potency: OCI-AML3 viability; series mostly up to 46 µM; note: nearly all actives have a fitted effect of over 35% in size; note: potency is the fitted concentration of half-maximal effect
In short: as §1

[6] = BET inhibitor-based combinations targeting novel dependencies in MECOM-rearranged (r) AML: MV-4-11 cell line (AID 2202233); conditions: MV-4-11 AML viability, CellTiter-Glo luminescence, 48 h; series mostly up to 46 µM; note: nearly all actives have a fitted effect of over 45% in size; note: potency is the fitted concentration of half-maximal effect
In short: (§2)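 Cells at 500/well were exposed for 48 hr to MIPE v5.0 drugs as 11-point dose curves. Viability was read by CellTiter-Glo luminescence and normalized to DMSO and empty-well controls. Activity was expressed as AUC and per-cell-line Z-AUC.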

[7] = BET inhibitor-based combinations targeting novel dependencies in MECOM-rearranged (r) AML: HNT-34 cell line (AID 2202234); conditions: HNT-34 AML viability, CellTiter-Glo luminescence, 48 h; series mostly up to 46 µM; note: nearly all actives have a fitted effect of over 35% in size; note: potency is the fitted concentration of half-maximal effect
In short: as §2

[8] = BET inhibitor-based combinations targeting novel dependencies in MECOM-rearranged (r) AML: UCSD-AML1 cell line (AID 2202235); conditions: UCSD-AML1 AML cells viability, CellTiter-Glo, 48 h; series mostly up to 46 µM; note: nearly all actives have a fitted effect of over 40% in size; note: potency is the fitted concentration of half-maximal effect
In short: as §2

[9] = BET inhibitor-based combinations targeting novel dependencies in MECOM-rearranged (r) AML: AML-191 cell line (AID 2202236; note: nearly all actives have a fitted effect of over 35% in size; note: potency is the fitted concentration of half-maximal effect); conditions: AML-191 viability, CellTiter-Glo luminescence, 48 h; series mostly up to 46 µM
In short: as §1

[10] = BET inhibitor-based combinations targeting novel dependencies in MECOM-rearranged (r) AML: AML-194 cell line (AID 2202237; note: nearly all actives have a fitted effect of over 40% in size; note: potency is the fitted concentration of half-maximal effect); conditions: AML-194 (MECOM-r AML) viability, CellTiter-Glo, 48 h; series mostly up to 46 µM
In short: as §1

SMILES | activation [1] | Potency [2] | Potency [3] | viability [4] | Potency [5] | Potency [6] | Potency [7] | Potency [8] | Potency [9] | Potency [10] | Potency [1] | Potency [4]
N#Cc1ccc(C2CCCc3cncn32)cc1 (stereo not drawn) | -5% | inactive | inactive | 109% | inactive | inactive | inactive | inactive | inactive | inactive | – | –
CS(=O)(=O)c1ccc(Oc2cc(F)cc(C#N)c2)c2c1[C@H](O)C(F)(F)C2 | -20.7% | inactive | inactive | 103% | inactive | inactive | inactive | inactive | inactive | inactive | – | –
CCOc1cc(C(=O)N2CCC(N3CCN(C)CC3)CC2)ccc1Nc1ncc2c(n1)N(C1CCCC1)c1ccccc1C(=O)N2C | – | inactive | inactive | – | 3.32 µM (active) | 1.66 µM (active) | 13.2 µM (active) | 5.25 µM (active) | 11.8 µM (active) | 8.33 µM (active) | 30.1 µM (active) | 14.8 µM (active)
CN1CCC(CNc2ccc3ncc(-c4cccc(OC(F)(F)F)c4)n3n2)CC1 | – | inactive | inactive | – | 8.33 µM (active) | 0.166 µM (active) | 5.25 µM (active) | 5.9 µM (active) | 5.25 µM (active) | 4.17 µM (active) | 26.9 µM (active) | 11.8 µM (active)
Cc1ccc(C(N)=O)cc1Nc1nccc(-c2cn(C(C)C)c3cnccc23)n1 | – | inactive | inactive | – | 7.42 µM (active) | 0.0833 µM (active) | 2.95 µM (active) | 4.68 µM (active) | 5.25 µM (active) | 8.33 µM (active) | 10.9 µM (active) | 7.42 µM (active)
C=CC(=O)Nc1cccc(Sc2nc(Nc3ccc(N4CCN(C)CC4)cc3)ncc2Cl)c1 | – | inactive | inactive | – | 13.2 µM (active) | 2.95 µM (active) | 6.61 µM (active) | 9.34 µM (active) | 10.5 µM (active) | 10.5 µM (active) | 12 µM (active) | 11.8 µM (active)
Cn1cc(-c2ccc(S(=O)(=O)n3ccc(/C=C/C(=O)Nc4ccccc4N)c3)cc2)cn1 | – | inactive | inactive | – | 1.18 µM (active) | 1.18 µM (active) | 1.05 µM (active) | 1.18 µM (active) | 0.833 µM (active) | 1.05 µM (active) | 19 µM (active) | 1.86 µM (active)
O=C(c1ccc(Nc2nccc(-c3cc4ccccc4s3)n2)cc1)N1CCC(N2CCCC2)CC1 | -33.3% | inactive | inactive | – | 18.6 µM (active) | 1.86 µM (active) | 5.25 µM (active) | 3.32 µM (active) | 7.42 µM (active) | 7.42 µM (active) | – | 6.61 µM (active)
Cc1cc(C(C)Nc2ccccc2)c2nc(N3CCOCC3)cc(=O)n2c1 (stereo not drawn) | 9.6% and -9.82% | inactive | inactive | 91.4% | 2.63 µM (active) | 16.6 µM (active) | 16.6 µM (active) | 16.6 µM (active) | 18.6 µM (active) | 23.5 µM (active) | – | –
COc1ccc(-c2cc3c(C)nc(N)nc3n(C3CCC(OCCO)CC3)c2=O)cn1 (stereo not drawn) | 3.45% | inactive | inactive | – | 0.417 µM (active) | 0.296 µM (active) | 0.59 µM (active) | 0.105 µM (active) | 0.296 µM (active) | 0.209 µM (active) | – | 1.66 µM (active)
Cn1c2cc(S(C)=O)sc2c2cnn(Cc3cccc(N)c3)c(=O)c21 (stereo not drawn) | 15.5% | inactive | inactive | 104% | inactive | inactive | inactive | inactive | inactive | inactive | – | –
C=CCn1c(=O)c2cnc(Nc3ccc(N4CCN(C)CC4)cc3)nc2n1-c1cccc(C(C)(C)O)n1 | – | inactive | inactive | – | 1.66 µM (active) | 0.742 µM (active) | 0.296 µM (active) | 0.833 µM (active) | 0.742 µM (active) | 0.742 µM (active) | 21.7 µM (active) and 2.69 µM (active) | 1.32 µM (active)
COc1cc2c(Nc3ccc(NC(=O)c4ccccc4)cc3)ncnc2cc1OCCCN1CCOCC1 | 32.6% | inactive | inactive | – | 18.6 µM (active) | 1.66 µM (active) | 1.32 µM (active) | inactive | 20.9 µM (active) | 23.5 µM (active) | – | 26.3 µM (active)
CCCS(=O)(=O)Nc1ccc(F)c(C(=O)c2c[nH]c3ncc(-c4ccc(Cl)cc4)cc23)c1F | 15.9% and 18.8% | inactive | inactive | 117% | inactive | 33.2 µM (active) | 14.8 µM (active) | – | – | inactive | – | –
